Sampled rows, rich in hits. Any-hit rate of the full collection: about 2.8%.
POLH inh – qHTS for Inhibitors of Polymerase Eta. DNA polymerase eta (Homo sapiens), Q9Y253. recombinant Pol eta, fluorescent DNA replication assay. 1.2% of 390,000 active. Potency, µM (titrated, usually from 114 µM), usual class: inhibitors
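Fluorescent replication assay: 50 nM final substrate added after a 15 min room-temperature compound preincubation with 10 nM enzyme. Signal taken at 0 min and again at 10 min.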
WRN helicase inh – qHTS for Inhibitors of WRN Helicase. WRN helicase unwinding, fluorescent forked duplex, kinetic. Potency, µM (highest dose often 114 µM), most hits filed as inhibitors. 0.46% of 360,000 active. AID 651768, 2012; note: nearly all actives have a fitted effect of over 55% in size
Target sequence (Q14191 whole entry, looked up): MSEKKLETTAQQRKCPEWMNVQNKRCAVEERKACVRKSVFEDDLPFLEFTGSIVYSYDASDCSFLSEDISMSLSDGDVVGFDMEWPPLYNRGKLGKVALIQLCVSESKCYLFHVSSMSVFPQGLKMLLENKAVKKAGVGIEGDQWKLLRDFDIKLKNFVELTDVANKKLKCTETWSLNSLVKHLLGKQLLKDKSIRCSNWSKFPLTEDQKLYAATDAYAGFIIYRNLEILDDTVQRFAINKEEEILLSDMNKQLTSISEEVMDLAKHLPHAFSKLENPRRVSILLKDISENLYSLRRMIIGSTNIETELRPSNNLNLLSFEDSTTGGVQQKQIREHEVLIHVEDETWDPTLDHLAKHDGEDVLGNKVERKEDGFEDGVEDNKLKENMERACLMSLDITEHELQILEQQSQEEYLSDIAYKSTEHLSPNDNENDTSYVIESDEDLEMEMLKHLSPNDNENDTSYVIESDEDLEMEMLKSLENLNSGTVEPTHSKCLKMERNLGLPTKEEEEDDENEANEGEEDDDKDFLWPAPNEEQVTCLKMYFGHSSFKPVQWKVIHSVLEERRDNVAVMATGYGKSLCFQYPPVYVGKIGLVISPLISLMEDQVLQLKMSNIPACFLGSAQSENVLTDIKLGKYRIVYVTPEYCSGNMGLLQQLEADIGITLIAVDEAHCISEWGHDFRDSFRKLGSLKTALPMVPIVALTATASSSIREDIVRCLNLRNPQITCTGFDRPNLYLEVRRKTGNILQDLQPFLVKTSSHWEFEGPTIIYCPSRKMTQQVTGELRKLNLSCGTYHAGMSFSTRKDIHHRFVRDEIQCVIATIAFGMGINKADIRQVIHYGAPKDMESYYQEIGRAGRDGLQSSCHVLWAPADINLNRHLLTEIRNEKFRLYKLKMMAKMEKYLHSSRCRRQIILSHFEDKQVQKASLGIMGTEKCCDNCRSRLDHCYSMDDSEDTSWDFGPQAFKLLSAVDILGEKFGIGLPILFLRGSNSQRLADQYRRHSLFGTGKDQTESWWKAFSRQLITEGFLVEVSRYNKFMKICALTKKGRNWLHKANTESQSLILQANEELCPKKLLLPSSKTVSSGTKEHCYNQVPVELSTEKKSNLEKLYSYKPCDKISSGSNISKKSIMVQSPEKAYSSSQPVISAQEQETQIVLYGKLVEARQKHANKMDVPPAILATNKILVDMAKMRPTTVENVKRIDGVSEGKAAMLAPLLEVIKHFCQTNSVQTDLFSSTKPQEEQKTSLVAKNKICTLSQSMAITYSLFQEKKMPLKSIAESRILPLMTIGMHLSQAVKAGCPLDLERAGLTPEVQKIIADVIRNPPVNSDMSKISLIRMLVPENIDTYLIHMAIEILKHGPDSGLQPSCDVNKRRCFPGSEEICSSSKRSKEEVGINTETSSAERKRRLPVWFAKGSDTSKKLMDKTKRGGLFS
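WRN at 20 nM final was preincubated with compound for 15 min at room temperature; reaction started with 100 nM forked duplex oligonucleotide carrying fluorophore and quencher plus 2 mM ATP (final). Unwinding followed kinetically by red fluorescence (ex 525/em 598 nm).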
POLB inh – qHTS Assay for Inhibitors of DNA Polymerase Beta; P06746; Pol beta primer extension/strand displacement, fluorescence kinetic; Potency, µM (doses to about 114 µM), usual class: inhibitors; 1.3% of 340,000 active; AID 485314, 2010
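Enzyme-only controls used 10 nM Pol beta; buffer lacking enzyme served as negative control. Compound preincubated 15 min, then 50 nM substrate added; 0 and 10 min reads at room temperature.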
Pol iota inh – qHTS for Inhibitors of Polymerase Iota. DNA polymerase iota (Homo sapiens), Q9UNA4. Pol iota fluorescent replication assay, 10 min. Potency, µM (series often up to 115 µM), hits mostly inhibitors. 1% of 390,000 active. AID 588590, 2011
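Pol iota at 10 nM preincubated 15 min with compounds at room temperature; reaction started with fluorescent substrate, 50 nM final. Fluorescence read kinetically at 0 and 10 min; buffer-only wells as negative control.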
Pol kappa inh – qHTS for Inhibitors of Polymerase Kappa | DNA polymerase kappa (Homo sapiens), Q9UBT6 | purified Pol kappa, fluorescent DNA synthesis assay, 10 min | Potency, µM (series often up to 107 µM), most hits filed as inhibitors | 0.53% of 400,000 active | AID 588579, 2011
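First, compounds were pin-transferred onto 10 nM Pol kappa. After 15 min at room temperature, substrate was added to 50 nM final. Fluorescence was then measured kinetically at 0 and 10 min.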
PI5P4Ka inh – qHTS for Inhibitors of phosphatidylinositol 5-phosphate 4-kinase (PI5P4K); 1.2% of 330,000 active; max response, %; AID 652105, 2013; PI5P4Kalpha enzyme, ADP-Glo luminescence, 60 min; active compounds read low; active = max response of -50% or lower; inconclusive = between -30% and -50%; inactive = -30% or higher; note: value at the top dose of about 77 µM
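Compounds were pin-transferred onto PI5P4Kalpha and substrate in HEPES pH 7.4 buffer with EGTA, CHAPS and 5% DMSO. ATP (5 microM final) started the reaction, which ran 60 minutes at room temperature before ADP-Glo detection.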
Hits are given with their value; 0 = inactive; ? = inconclusive; - = no result shown; ! = not confirmed by another sample. Unless noted, calls come from the whole dose curve; as a rule, active = well fitted curve in the direction sought with a large enough effect; inconclusive = small, poorly fitted or top-dose-only effect, or another doubt; inactive = no such curve, though single readings can be large; an effect the other way counts as inactive or inconclusive.

SMILES	POLH inh	WRN helicase inh	POLB inh	Pol iota inh	Pol kappa inh	PI5P4Ka inh
CCC(=O)Nc1ccc2nc(SCCOc3ccccc3)sc2c1	0	-	0	?	0	-
COc1ccc(NC(=O)/C=C/c2ccc(Br)o2)cn1	50µM	?	11µM	16µM	79µM	?
COc1cc(NC(=O)CN2c3ccccc3S(=O)(=O)c3ccccc32)cc(OC)c1	0	-	0	0	0	-
S=c1[nH]nc(COc2ccccc2)n1/N=C/C=C/c1ccccc1	0	0	0	0	0	0
O=C(N/N=C/c1ccoc1)c1ccccc1F	0	0	22.4µM	?	0	0
Cc1ccc(-c2nn3c(C)nnc3s2)cc1NC(=O)c1ccc(-c2ccc(Cl)cc2Cl)o1	?	?	4µM	?	?	-
CN(C)c1ccc(NC(=O)CN2C(=O)c3ccccc3Sc3ccc(C(=O)N4CCCC4)cc32)cc1	0	-	0	0	0	-
OCCSc1nc(-c2ccccc2)nc2ccc(F)cc12	0	0	?	79.4µM	?	0
O=C(CN1CCN(S(=O)(=O)c2ccc(Cl)cc2)CC1)c1ccc(O)c(O)c1	?	0	?	14.1µM	20µM	0
CC(=O)OC1(C(F)(F)F)Oc2ccccc2NC1=O (stereo unspecified)	0	0	79.4µM	0	0	0
O=C(Nc1ccc2nc(-c3cccs3)[nH]c2c1)c1ccco1	?	0	31.6µM	?	0	0
COc1ccc(NC(=O)C(c2ccnc3ccccc23)n2c(=O)c(-c3ccco3)nc3ccccc32)cc1 (stereo unspecified)	-	0	-	-	-	0
Cc1ccc2ccc3c(c2n1)NS(=O)(=O)c1ccc(C(F)(F)F)cc1-3	-	-	-	?	0	-
COc1ccc(CN(C)C(=O)c2cc(S(=O)(=O)N3CCOCC3)ccc2N2CCCC2)cc1	0	0	-	0	0	0
COc1ccc(-c2[nH]c(-c3ccccc3)nc2SCC(=O)NCc2ccco2)cc1OC	?	0	39.8µM	?	0	0
CCc1nnc(NC(=O)CC(=O)Nc2ccccc2C(=O)O)s1	0	0	0	0	0	-
CCOC(=O)C1=C(C)N(CCCC(=O)O)C(=O)NC1c1ccc([N+](=O)[O-])cc1 (stereo unspecified)	0	0	0	0	0	-86
CCOc1ccc(NC(=O)Cn2cc(C(=O)c3ccc(F)cc3)c(=O)c3cc4c(cc32)OCO4)cc1	0	-	0	0	0	-
[O-][n+]1onc2c1CCC(=N/O)/C2=N\Nc1ccccc1	-	-	40µM	-	-	-
O=C(CCC(=O)OCc1ccc([N+](=O)[O-])cc1Cl)Nc1ccccc1	0	0	0	0	0	0
COc1cc(C(=O)Nc2cc3c(cc2C)n(C)c(=O)c(=O)n3C)cc(OC)c1OC	0	-	0	0	0	-
Cc1cccc(C)c1NC(=O)C(c1ccnc2ccccc12)n1c(=O)c(-c2ccco2)nc2ccccc21 (stereo unspecified)	-	0	-	-	-	-72
CC(=O)Nc1cccc(C(=O)/C=C/c2ccc(N(C)C)cc2)c1	?	?	50µM	22µM	?	0
Cc1ccc2c(c1)c1nnc(SCC(=O)Nc3ccccc3C(F)(F)F)nc1n2CC(=O)O	0	0	0	0	0	0
O=C(O)c1cc(N=Nc2c(O)ccc3ccccc23)cc(C(=O)O)c1	17.8µM	0	0	0	20µM	?
O=C(CC1S/C(=N/N=C/C=C/c2ccccc2)NC1=O)Nc1ccc(C(=O)O)cc1 (stereo unspecified)	0	0	0	0	0	-77.2
COc1ccc(NC(=O)N2CC[C@@]3(CCCN(C(=O)c4cccc(F)c4)C3)C2)cc1	-	-	-	-	0	-

Source: PubChem BioAssay (National Center for Advancing Translational Sciences (NCATS))
